# Measured values as given in PubChem BioAssay.
# Active and inactive are the calls of the source. Unless noted, the rule behind the calls is not given here.
# Key:
# [1] = compound effects on lung adenocarcinoma cell viability – A549, calcein-AM fluorescence, 48 h, basal, profiling panel (AID 1162); conditions: higher = more signal; note: test concentration not given here
# [2] = compound effects on differentiated 3T3-L1 adipocyte viability – cell-based, 3T3-L1 adipocytes, calcein-AM fluorescence, 48 h, basal, profiling panel (AID 1163); conditions: 3T3-L1 adipocytes viability, higher = more signal; note: test concentration not given here
# [3] = compound effects on hepatocellular carcinoma cell viability – HepG2, calcein-AM fluorescence, 48 h, basal, profiling panel (AID 1164); conditions: higher = more signal; note: test concentration not given here
# [4] = compound effects on multiple myeloma cell viability – MM1S, calcein-AM fluorescence, 48 h, basal, profiling panel (AID 1165); conditions: higher = more signal; note: test concentration not given here
# [5] = calcein-AM signal in unstimulated myeloma cells – cell-based, calcein-AM fluorescence, 48 h, PK04 Diversity Set, profiling panel (AID 1166); conditions: RPMI8226 myeloma viability, higher = more signal;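 note: cells grown under basal conditions without added stimulus; test concentration not given here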
# [6] = JC-1 mitochondrial signal, unstimulated HepG2 cells – cell-based, JC-1 fluorescence, 24 h, 100 nL compound, profiling panel (AID 1167); conditions: HepG2 mitochondrial potential, higher = more signal; note: test concentration not given here
# [7] = JC-1 mitochondrial signal, unstimulated adipocytes – cell-based, JC-1 fluorescence, 3T3-L1 adipocytes, 24 h, 100 nL compound, profiling panel (AID 1168); conditions: JC-1 mitochondrial fluorescence, higher = more signal, called active from +8 up or from −8 down; note: test concentration not given here
# [8] = JC-1 mitochondrial signal, unstimulated myeloma cells – cell-based, JC-1 fluorescence, RPMI8226, 24 h, 100 nL compound, profiling panel (AID 1169); conditions: JC-1 mitochondrial potential fluorescence, higher = more signal; note: test concentration not given here
# [9] = JC-1 mitochondrial signal, unstimulated MM1S myeloma – cell-based, JC-1 fluorescence, 24 h, 100 nL compound, profiling panel (AID 1170); conditions: MM1S mitochondrial potential, higher = more signal; note: test concentration not given here
# [10] = resazurin metabolic signal in A549 cells – cell-based, resazurin fluorescence, 24 h, PK04 Diversity Set, profiling panel (AID 1171); conditions: A549 viability, higher = more signal, called active from +8 up or from −8 down; note: test concentration not given here
# [11] = resazurin metabolic signal in HepG2 cells – cell-based, resazurin fluorescence, 24 h, PK04 Diversity Set, profiling panel (AID 1172); conditions: HepG2 viability, higher = more signal; note: test concentration not given here
# [12] = budding yeast growth changes without added modifier – OD600, strain BY4716, 24 h, basal condition, primary screen (AID 1173); conditions: S. cerevisiae BY4716 growth, OD600, 24 h; higher = more signal, called active from +8 up or from −8 down
# [13] = viability profiling in MM1S myeloma cells – cell-based, resazurin fluorescence, basal, 24 h, PK04 Diversity Set, profiling panel (AID 1174); conditions: higher = more signal, called active from +8 up or from −8 down; note: test concentration not given here
# [14] = biological target: Dihydroorotate dehydrogenase (quinone), mitochondrial (Plasmodium falciparum (isolate 3D7)) (UniProt Q08210); assay: inhibition of P. falciparum DHODH – biochemical, C-terminal His tag, absorbance 600 nm, primary screen (AID 1175); conditions: PfDHODH enzyme, DCIP absorbance 600 nm; higher = more signal, called active from +8 up or from −8 down;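 note: recombinant parasite enzyme with a five histidine tag at its C terminus; test concentration not given here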
# [15] = inhibition of PAO1 biofilm formation – strain PAO1, LB-PBS medium, absorbance 600 nm, primary screen (AID 1176); note: test concentration not given here; conditions: P. aeruginosa PAO1 growth/biofilm, A600, 12 h; higher = more signal
# [16] = growth modulation of vineyard yeast isolate – strain RM11-1a, OD600, basal, 24 h, primary screen (AID 1177);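 note: cultures grown under basal conditions with no added stressor; test concentration not given here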; conditions: S. cerevisiae RM11-1a growth, OD600, 24 h; higher = more signal, called active from +8 up or from −8 down
# [17] = growth of efflux-deficient E. coli DRC39 – strain DRC39, OD650, 24 h, E. coli filamentation inducers, primary screen (AID 1178);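 note: growth measured as culture turbidity by optical density at 650 nm; test concentration not given here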; conditions: E. coli DRC39 acrAB, higher = more signal, called active from +8 up or from −8 down
# [18] = growth of efflux-deficient E. coli DRC39 – strain DRC39, OD650, 48 h, E. coli filamentation inducers, primary screen (AID 1179);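 note: screen aims at cell division blockers that make cells filament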; conditions: E. coli DRC39 delta-acrAB growth, higher = more signal, called active from +8 up or from −8 down
# [19] = viability profiling in RPMI8226 myeloma cells – cell-based, resazurin fluorescence, basal, 24 h, PK04 Diversity Set, profiling panel (AID 1180); conditions: higher = more signal;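 note: RPMI8826 multiple myeloma cell line at 5000 cells per well; test concentration not given here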
# [20] = biological target: E3 ubiquitin-protein ligase XIAP (Homo sapiens) (UniProt P98170); assay: small molecules binding XIAP protein – biophysical, small-molecule microarray, fluorescence 635 nm, primary screen (AID 1181); conditions: higher = more signal;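 note: score merges 667 nm emission and signal to noise over triplicate slides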
# Sequence of E3 ubiquitin-protein ligase XIAP (Homo sapiens) (P98170 whole entry, looked up): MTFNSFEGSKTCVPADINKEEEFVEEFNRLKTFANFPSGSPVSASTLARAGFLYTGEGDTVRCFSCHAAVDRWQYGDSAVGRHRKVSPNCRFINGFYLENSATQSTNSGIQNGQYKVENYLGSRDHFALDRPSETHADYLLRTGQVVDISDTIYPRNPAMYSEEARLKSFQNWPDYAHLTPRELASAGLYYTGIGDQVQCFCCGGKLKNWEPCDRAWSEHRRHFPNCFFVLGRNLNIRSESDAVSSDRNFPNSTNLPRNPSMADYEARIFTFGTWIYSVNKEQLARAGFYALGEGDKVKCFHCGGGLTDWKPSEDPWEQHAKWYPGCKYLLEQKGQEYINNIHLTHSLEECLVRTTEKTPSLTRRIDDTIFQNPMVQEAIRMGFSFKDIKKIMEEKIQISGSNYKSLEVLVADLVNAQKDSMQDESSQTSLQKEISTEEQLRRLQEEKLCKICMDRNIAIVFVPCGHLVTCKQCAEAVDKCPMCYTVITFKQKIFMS
# Sequence of Dihydroorotate dehydrogenase (quinone), mitochondrial (Plasmodium falciparum (isolate 3D7)) (Q08210 whole entry, looked up): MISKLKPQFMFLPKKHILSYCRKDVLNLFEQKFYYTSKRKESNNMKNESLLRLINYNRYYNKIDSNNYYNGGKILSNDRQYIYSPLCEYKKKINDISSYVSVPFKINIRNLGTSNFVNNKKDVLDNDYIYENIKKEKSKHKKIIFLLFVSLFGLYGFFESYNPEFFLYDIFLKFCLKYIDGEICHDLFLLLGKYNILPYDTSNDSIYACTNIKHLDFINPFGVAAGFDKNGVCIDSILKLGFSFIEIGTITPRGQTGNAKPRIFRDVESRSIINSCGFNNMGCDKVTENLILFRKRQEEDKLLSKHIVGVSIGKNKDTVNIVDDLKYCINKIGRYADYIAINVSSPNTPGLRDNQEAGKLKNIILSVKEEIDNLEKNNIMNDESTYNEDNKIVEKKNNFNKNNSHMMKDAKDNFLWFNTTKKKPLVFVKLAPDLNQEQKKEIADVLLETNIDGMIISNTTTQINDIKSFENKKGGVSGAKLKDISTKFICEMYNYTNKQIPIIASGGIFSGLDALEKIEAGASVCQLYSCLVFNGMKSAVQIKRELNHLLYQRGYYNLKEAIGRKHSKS
Compound,z-score [1],z-score [2],z-score [3],z-score [4],z-score [5],z-score [6],z-score [7],z-score [8],z-score [9],z-score [10],z-score [11],z-score [12],z-score [13],composite z-score [14],z-score [15],z-score [16],z-score [17],z-score [18],z-score [19],composite z-score [20]
C[C@]1(C(=O)NC2CC2)c2ccccc2C(=O)N(Cc2ccccc2)[C@H]1c1ccc(CO)cc1,0.395,1.51,-0.577,0.855,-0.655,1.66,0.195 (inactive),-0.0462,0.263,0.54 (inactive),-0.0738,-0.886 (inactive),1.62 (inactive),-0.806 (inactive),0.553 (inactive),-1.02 (inactive),0.809 (inactive),0.653 (inactive),1.08,-0.234
CC(C)(C)OC(=O)CC[C@]1(C(=O)NCc2ccccc2)N=C(c2ccc(OCCCO)cc2)O[C@H]1c1ccccc1CN=[N+]=[N-],0.858,-0.0665,2.17,-0.863,0.213,1.17,0.0993 (inactive),-0.518,-0.773,-0.768 (inactive),-1.08,0.103 (inactive),-1.49 (inactive),0.281 (inactive),0.702 (inactive),0.53 (inactive),0.414 (inactive),0.391 (inactive),-0.551,0.0942
C=CCOC(=O)[C@H]1[C@@H]2C(=O)O[C@@H](c3ccccc3)[C@@H](c3ccccc3)N2[C@@H](c2ccc(OCCOC(=O)[C@H]3C[C@H]4C(=O)N[C@@H](CC(C)C)C(=O)N4[C@H]3c3cccc(OCCO)c3)cc2)[C@]12C(=O)Nc1ccc(I)cc12,-0.681,0.329,0.281,-1.15,-0.0034,1.69,0.681 (inactive),-0.762,-0.7,-0.0975 (inactive),-0.054,1.9 (inactive),-0.414 (inactive),0.124 (inactive),2.9 (inactive),0.447 (inactive),-0.0744 (inactive),-0.62 (inactive),-0.385,-0.0174
C=C(C)C1CCC(C(O)C2C=CC3C(=O)N(C)C(=O)C3N2N2CCCCC2)CC1 (stereo not given),-1.25,-1.16,-0.774,-0.683,-0.665,-1.38,-1.53 (inactive),0.887,-0.31,0.262 (inactive),-0.689,0.08 (inactive),-1.19 (inactive),0.112 (inactive),0.751 (inactive),1.82 (inactive),-0.742 (inactive),-0.654 (inactive),-0.954,0.62
COc1ccc(CCNC(=O)[C@@H]2c3ccccc3C(=O)N(Cc3cc(C(F)(F)F)cc(C(F)(F)F)c3)[C@H]2c2ccc(CO)cc2)cc1,1.64,1.58,1.17,-1.4,-0.35,1.61,-0.497 (inactive),-0.0116,0.29,0.349 (inactive),0.317,-0.662 (inactive),-0.295 (inactive),-0.928 (inactive),0.279 (inactive),0.864 (inactive),0.619 (inactive),0.591 (inactive),0.451,-0.213
O=C1O[C@H](c2ccccc2)[C@H](c2ccccc2)N2[C@H]1[C@@H](C(=O)Nc1nc3ccccc3s1)[C@]1(C(=O)Nc3ccc(C#CCCO)cc31)[C@H]2c1ccc(O)cc1,0.695,0.215,-0.257,-2.26,-3.96,-3.86,-0.525 (inactive),-1.25,-1.48,0.679 (inactive),0.506,0.14 (inactive),0.157 (inactive),-0.253 (inactive),1.04 (inactive),0.604 (inactive),0.266 (inactive),0.145 (inactive),-2.4,1.01
COCCOC(=O)N1C(=O)[C@@]2(c3cc(C#CC4=CCCCC4)ccc31)[C@H](c1ccccc1OCCO)N1[C@H](c3ccccc3)[C@H](c3ccccc3)OC(=O)[C@H]1[C@@H]2C(=O)N1CCCCCCC1,-2.1,0.443,-0.599,-2.38,-2.38,0.737,0.262 (inactive),-0.934,-1.31,0.0309 (inactive),0.133,1.86 (inactive),-4.58 (inactive),0.668 (inactive),0.365 (inactive),2.01 (inactive),0.105 (inactive),-1.32 (inactive),-3.11,-0.0663
COC(=O)[C@@]1(Cc2ccccc2)[C@H]2c3cc(C(=O)N(C)C)n(CCc4ccc(O)c(OC)c4)c3C[C@H]2CN1C(=O)c1ccccc1,0.0634,-0.121,0.343,-1.32,-0.0242,-0.533,-0.9 (inactive),-0.665,-0.241,0.641 (inactive),0.0393,0.483 (inactive),-0.207 (inactive),-0.487 (inactive),0.454 (inactive),0.194 (inactive),-0.514 (inactive),-0.253 (inactive),0.0379,-0.0373
COc1ccc([Si](C)(C)[C@H]2[C@H](CCn3cc([C@H](O)c4ccccc4)nn3)O[C@@]3(C(=O)N(Cc4ccc(N5C(=O)c6cccc7cccc5c67)cc4)c4ccccc43)[C@@H]2C)cc1,0.332,-0.488,1.02,-0.702,-0.74,1.58,-0.526 (inactive),-0.296,0.516,-1.26 (inactive),-0.0876,0.0957 (inactive),-1.96 (inactive),0.468 (inactive),1.03 (inactive),1.26 (inactive),1.57 (inactive),1.45 (inactive),-0.761,-0.031
COc1ccc(CN(C2=CC[C@@]3(C(N)=O)C(=O)C(Cl)=C(Cl)C(=O)[C@@]3(C#N)C2)S(=O)(=O)c2ccc(Br)cc2)cc1,0.236,0.167,0.0144,-3.34,-1.66,-2.16,-0.689 (inactive),-0.885,-2.06,-1.12 (inactive),-0.275,-1.2 (inactive),-2.88 (inactive),-4.12 (inactive),0.481 (inactive),-0.96 (inactive),0.506 (inactive),0.575 (inactive),-1.18,0.0937
COC(=O)c1cn(C[C@@H](Cc2ccccc2)NC(=O)N[C@H](CO)CCc2oc(C(C)=O)c(C(=O)OC)c2C(=O)OC)nn1,-0.282,0.53,-0.0248,0.408,0.206,0.629,1.09 (inactive),-0.0706,0.962,0.0604 (inactive),0.0852,-1.3 (inactive),0.438 (inactive),0.223 (inactive),-0.227 (inactive),-0.504 (inactive),1.3 (inactive),0.604 (inactive),-0.181,-0.02
CN1C(=O)C2C=CC(C(O)c3ccc(F)cc3)N(Nc3ccccc3)C2C1=O (stereo not given),-0.434,-1.02,-0.613,-1.82,0.196,-1.81,-0.8 (inactive),0.663,0.431,-0.369 (inactive),-1.05,0.544 (inactive),-1.24 (inactive),0.869 (inactive),0.944 (inactive),1.38 (inactive),-1.03 (inactive),-0.894 (inactive),-1.58,0.0761
COCCCNC(=O)[C@]1(CCS(=O)(=O)c2ccccc2)N=C(c2ccc(OCCCO)cc2)O[C@@H]1c1ccccc1N=[N+]=[N-],0.76,0.108,0.683,-1.41,-0.311,-0.0945,-0.594 (inactive),-0.986,-0.754,0.265 (inactive),0.129,0.0817 (inactive),-0.458 (inactive),0.887 (inactive),0.413 (inactive),0.771 (inactive),0.357 (inactive),0.0059 (inactive),-0.998,-0.199
Cc1cc(C)c(C(O)C2C=CC3C(=O)N(c4ccccc4)C(=O)C3N2Nc2ccc(C(C)C)cc2)c(C)c1 (stereo not given),-0.314,0.669,0.273,-0.0101,-0.792,-1.37,-1.13 (inactive),-0.698,0.19,-1.72 (inactive),-1.47,0.626 (inactive),-1.8 (inactive),0.68 (inactive),1.28 (inactive),1.58 (inactive),-0.841 (inactive),-0.876 (inactive),-1.08,-0.387
CCCCC=C[C@@H](NC(=O)c1ccc(-c2ccccc2)cc1)c1ccccc1,-1.58,-0.768,-1.47,-0.795,-2.1,-4.15,0.045 (inactive),-0.741,-0.819,-0.305 (inactive),0.272,-0.447 (inactive),-0.821 (inactive),0.34 (inactive),0.191 (inactive),0.491 (inactive),-0.335 (inactive),-0.0289 (inactive),-1.75,-0.0272
O=C1NC(=O)C2C1C=CC(C(O)c1c(F)cccc1Cl)N2Nc1ccc(Cl)cc1Cl (stereo not given),-2.11,0.0772,-2.82,-3.64,-1.39,-3.44,-0.775 (inactive),-1.06,-1.46,-2.22 (inactive),-3.13,-14.8 (active),-2.21 (inactive),0.0047 (inactive),1.44 (inactive),-1.12 (inactive),-0.854 (inactive),-1.44 (inactive),-2.2,0.482
Cc1ccc(S[C@]2(C(=O)NCCCN(C)C)CC(=O)N(C3CCCCC3)[C@@H]2c2ccc(CO)cc2)cc1,0.242,-0.148,-0.0685,-1.96,-0.0053,1.53,-0.112 (inactive),-0.151,-0.528,1.06 (inactive),-0.0347,0.0406 (inactive),0.118 (inactive),0.193 (inactive),0.236 (inactive),1.21 (inactive),0.425 (inactive),0.509 (inactive),-0.0763,-0.0374
